From PubChem BioAssay (NCATS)
Inconclusive results are not listed. Activity calls are given as the source filed them. Unless noted, the call rests on the fitted dose curve; in most records, active means well fitted curve in either direction with a large enough effect (not every such curve was filed as active); inconclusive means small, poorly fitted or top-dose-only effect, or another doubt; inactive means flat fitted curve, though single readings scatter.

What was measured:
[1] = target: Lysosomal acid glucosylceramidase (Homo sapiens) (UniProt P04062); assay: Glucocerebrosidase-p2 (AID 348; in the data active means potency below about 10 µM; further: potency means the concentration at half of the fitted maximal effect); details: purified GBA, blue fluorogenic substrate, 40 min
Lysosomal acid glucosylceramidase (Homo sapiens), sequence (P04062 whole entry, looked up): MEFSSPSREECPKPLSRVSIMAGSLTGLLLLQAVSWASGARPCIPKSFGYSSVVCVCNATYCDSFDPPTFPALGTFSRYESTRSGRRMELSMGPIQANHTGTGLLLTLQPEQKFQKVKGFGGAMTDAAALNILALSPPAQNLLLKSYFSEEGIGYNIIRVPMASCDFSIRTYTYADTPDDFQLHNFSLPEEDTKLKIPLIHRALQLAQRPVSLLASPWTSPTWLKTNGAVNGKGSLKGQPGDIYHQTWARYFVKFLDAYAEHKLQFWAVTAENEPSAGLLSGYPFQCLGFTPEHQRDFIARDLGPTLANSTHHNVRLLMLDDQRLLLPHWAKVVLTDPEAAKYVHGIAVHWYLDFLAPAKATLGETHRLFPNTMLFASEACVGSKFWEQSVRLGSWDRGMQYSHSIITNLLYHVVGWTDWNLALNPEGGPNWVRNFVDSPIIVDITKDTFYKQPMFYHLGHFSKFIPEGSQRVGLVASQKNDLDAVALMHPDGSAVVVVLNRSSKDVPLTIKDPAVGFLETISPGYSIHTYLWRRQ
How it was run: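 Compounds titrated from 0.6 nM upwards against 0.2 nM enzyme in pH 5.9 citric acid/KH2PO4, taurocholate, tween-20; blue fluorogenic substrate 80 uM, 40 min room temperature, stopped and read Ex 365/Em 440 for AC50.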

[2] = AP1 Signaling Pathway (AID 357); details: ME-180 AP-1-bla reporter, EGF-induced, beta-lactamase ratio, 5 h; at 7.69 µM (top of the series) unless noted;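 further: ME-180 reporter cells stimulated with EGF at its EC50 level; on the % scale 0 is the no-effect control and ±100 the full control effect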
How it was run: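 Cells are seeded overnight, exposed to compound titrations and an EC50 level of EGF for 5 hours at 37 °C, then loaded with CCF4 dye for 2.5 hours. Beta-lactamase activity under the AP-1 element is read as a blue/green ratio.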

[3] = NFAT Signaling Pathway (AID 444); details: Jurkat NFAT-bla M1, carbachol, beta-lactamase ratio, 5 h; at 7.69 µM (top of the series) unless noted;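 further: carbachol stimulus at about its EC50 of 1 µM final; on the % scale 0 is the no-effect control and ±100 the full control effect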
How it was run: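 Read-out: CCF4 FRET ratio (460 nm/530 nm) after 1 h RT dye loading, used for %activity and AC50 from titration series. Cells: Jurkat NFAT-β-lactamase/M1 line, treated with compound plus 1 uM carbachol for 5 h, 37 °C.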

[4] = Stat Signaling Pathway (AID 446); details: ME-180 SIE beta-lactamase reporter, IL-6 stimulated, 5 h; at 7.69 µM (top of the series) unless noted;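 further: ME-180 cervical cancer cells given 40 pM IL-6 alongside compound; SIE-controlled beta-lactamase reporter measured as 460/530 nm FRET emission ratio; on the % scale 0 is the no-effect control and ±100 the full control effect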
How it was run: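 Screening format detects activators and inhibitors alike: ME-180 SIE-bla cells stimulated at 40 pM IL-6 for 5 hrs with compound, then dual-emission beta-lactamase read at 405 nm excitation.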

[5] = target: Glucocorticoid receptor (Homo sapiens) (UniProt P04150); assay: GR-GFP Redistribution (AID 450;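 active means compounds whose dose series gives a full or clear partial fitted curve of increased nuclear translocation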; further: potency means the concentration at half of the fitted maximal effect); details: U2OS GR-GFP nuclear translocation, laser cytometry, 2 h
Glucocorticoid receptor (Homo sapiens), sequence (P04150 whole entry, looked up, the tested form may be a part): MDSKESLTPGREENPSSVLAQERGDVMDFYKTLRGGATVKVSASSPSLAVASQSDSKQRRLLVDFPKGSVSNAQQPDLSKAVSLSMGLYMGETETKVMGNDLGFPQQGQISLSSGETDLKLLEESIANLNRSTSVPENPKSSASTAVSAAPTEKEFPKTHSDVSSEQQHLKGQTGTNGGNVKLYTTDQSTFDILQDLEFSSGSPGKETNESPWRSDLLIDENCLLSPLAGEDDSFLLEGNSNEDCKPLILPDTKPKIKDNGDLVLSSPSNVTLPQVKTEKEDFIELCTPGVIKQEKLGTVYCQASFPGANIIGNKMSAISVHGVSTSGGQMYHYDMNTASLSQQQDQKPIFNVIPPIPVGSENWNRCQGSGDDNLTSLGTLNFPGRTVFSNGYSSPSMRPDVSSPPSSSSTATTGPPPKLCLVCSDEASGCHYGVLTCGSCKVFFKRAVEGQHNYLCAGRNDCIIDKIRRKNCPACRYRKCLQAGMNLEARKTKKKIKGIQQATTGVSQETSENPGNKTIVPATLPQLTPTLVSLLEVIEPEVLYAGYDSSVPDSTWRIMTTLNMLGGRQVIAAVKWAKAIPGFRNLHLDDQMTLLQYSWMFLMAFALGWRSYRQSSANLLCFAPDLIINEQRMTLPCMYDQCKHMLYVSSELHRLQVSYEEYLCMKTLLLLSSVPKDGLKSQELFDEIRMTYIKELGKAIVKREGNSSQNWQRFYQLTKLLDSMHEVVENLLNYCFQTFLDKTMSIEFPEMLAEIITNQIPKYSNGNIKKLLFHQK

[6] = target: Glucocorticoid receptor (Homo sapiens) (UniProt P04150); assay: GR-EFC Redistribution (AID 451; calls by dose curve; further: potency means the concentration at half of the fitted maximal effect); details: CHO-K1 GR-EFC translocation, beta-gal luminescence, 2 h
How it was run: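 Translocation of GR-ED fusion to nuclear EA restores b-gal, read by luminescence after 1 h room-temperature detection. Engineered CHO-K1 biosensor cells, 1,000/well, exposed 2 h at 37 C to titrations up to 46 uM final.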

[7] = target: Mitogen-activated protein kinase 10 (Mus musculus) (UniProt Q61831); assay: JNK3 AlphaScreen Assay (AID 530); details: JNK3 lysate, c-Jun phosphorylation; series mostly up to 11.4 µM;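 further: kinase came from lysate of stimulated human HepG2 cells; signal reports phosphorylation of biotinylated GST-cJun 1-79 at Ser73 with 10 µM ATP; on the % scale 0 is the no-effect control and ±100 the full control effect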
How it was run: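 Room-temperature AlphaScreen kinase assay; pre-activated HepG2 lysate as JNK3 source, biotin-GST-cJun(1-79) substrate, 10 uM ATP, compound 15 min preincubation.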

[8] = target: 3',5'-cyclic-AMP phosphodiesterase 4B (Homo sapiens) (UniProt Q07343); assay: qHTS Assay for Inhibitors of PDE-IV (AID 607; active means well fitted activation curve with a large enough effect in the main read-out, with a control signal flat, not every such curve was filed as active; further: % of control where 0% means no effect); details: HEK293 ACTOne CNG channel cells, membrane potential fluorescence; series mostly up to 22.9 µM
3',5'-cyclic-AMP phosphodiesterase 4B (Homo sapiens), sequence (Q07343 whole entry, looked up): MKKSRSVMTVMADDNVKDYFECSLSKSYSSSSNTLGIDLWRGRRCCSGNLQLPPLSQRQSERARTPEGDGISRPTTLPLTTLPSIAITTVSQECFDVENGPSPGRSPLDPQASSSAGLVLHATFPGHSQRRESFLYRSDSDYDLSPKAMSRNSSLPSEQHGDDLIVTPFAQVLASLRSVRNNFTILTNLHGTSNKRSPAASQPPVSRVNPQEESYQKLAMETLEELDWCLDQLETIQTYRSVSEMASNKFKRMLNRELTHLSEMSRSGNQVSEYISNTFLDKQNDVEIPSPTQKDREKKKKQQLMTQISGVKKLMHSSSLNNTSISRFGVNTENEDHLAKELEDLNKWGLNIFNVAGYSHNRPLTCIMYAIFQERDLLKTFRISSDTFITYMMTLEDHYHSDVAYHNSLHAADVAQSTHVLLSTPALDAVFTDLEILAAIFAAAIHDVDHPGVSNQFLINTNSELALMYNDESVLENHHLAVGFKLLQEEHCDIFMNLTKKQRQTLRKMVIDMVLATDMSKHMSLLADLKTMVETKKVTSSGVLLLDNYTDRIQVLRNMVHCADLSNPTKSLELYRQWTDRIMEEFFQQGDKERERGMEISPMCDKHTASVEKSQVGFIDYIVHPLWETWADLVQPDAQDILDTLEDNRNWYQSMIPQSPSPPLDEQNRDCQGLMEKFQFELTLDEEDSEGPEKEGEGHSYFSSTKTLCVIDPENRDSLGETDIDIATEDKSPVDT
How it was run: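 The readout is membrane depolarisation from a cAMP-sensing CNG channel, detected with a potential dye at ex 535/em 590. Cells were HEK293-derived (endogenous PDE-IV) at 1000 cells/well, titrated up to 22.9 uM final.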

CC(C)C[C@H](N)C(=O)O
inactive: Potency [1] > 11.4 µM | activity change, negative = inhibition [2] 10.7% | activity change, negative = inhibition [3] 1.77% | activity, negative = inhibition [4] 5.12% | Potency [5] > 46 µM | Potency [6] > 9.22 µM | Potency [7] | Potency [8]

C#CCOC(=O)[C@H](N)CC(N)=O
inactive: Potency [1] > 11.4 µM | activity change, negative = inhibition [2] 0.665% | activity change, negative = inhibition [3] 13.9% | activity, negative = inhibition [4] -0.998% | Potency [5] > 46 µM | Potency [6] > 9.22 µM | Potency [7] | Potency [8]

N=C(CC(=O)Nc1ccccn1)c1ccccc1
inactive: Potency [1] > 11.4 µM | activity change, negative = inhibition [2] 3.96% | activity change, negative = inhibition [3] 28.4% | activity, negative = inhibition [4] 5.02% | Potency [5] > 46 µM | Potency [6] > 9.22 µM | Potency [7] | Potency [8]

CC(C)=C[C@H]1[C@@H](COC(=O)c2cc3c(cc2Cl)OCO3)C1(C)C
inactive: Potency [1] > 11.4 µM | activity change, negative = inhibition [2] 9.62% | activity change, negative = inhibition [3] 1.43% | activity, negative = inhibition [4] 13.6% | Potency [5] > 46 µM | Potency [6] > 9.22 µM | Potency [7] | Potency [8]

Cc1cccc2cc3ccc4ccccc4c3cc12
inactive: Potency [1] > 11.4 µM | activity change, negative = inhibition [2] -0.591% | activity change, negative = inhibition [3] -3.47% | activity, negative = inhibition [4] 19.6% | Potency [5] > 46 µM | Potency [6] > 9.22 µM | Potency [7] | Potency [8]

c1ccc(CO[C@H]2NCCN2Cc2ccccc2)cc1
inactive: Potency [1] > 11.4 µM | activity change, negative = inhibition [2] 11% | activity change, negative = inhibition [3] 9.93% | activity, negative = inhibition [4] 12.8% | Potency [5] > 46 µM | Potency [6] > 9.22 µM | Potency [7] | Potency [8]

C[N+]1(C)CCO[C@](O)(c2ccccc2)C1
inactive: Potency [1] > 11.4 µM | activity change, negative = inhibition [2] 7.17% | activity change, negative = inhibition [3] -3.28% | activity, negative = inhibition [4] 6.89% | Potency [5] > 46 µM | Potency [6] > 9.22 µM | Potency [7] | Potency [8]

Cn1c(=S)c2[nH]c(SCCN3C(=O)c4ccccc4C3=O)nc2n(C)c1=O
inactive: Potency [1] > 11.4 µM | activity change, negative = inhibition [2] 0.578% | activity change, negative = inhibition [3] -4.22% | activity, negative = inhibition [4] 2.07% | Potency [5] > 46 µM | Potency [6] > 9.22 µM | Potency [7] | Potency [8]

CC(C)(C)c1ccc(-c2nnc(SCc3ccc(Cl)cc3)n2-c2cccc(C(F)(F)F)c2)cc1
inactive: Potency [1] > 11.4 µM | activity change, negative = inhibition [2] 5.08% | activity change, negative = inhibition [3] -23.1% | activity, negative = inhibition [4] 3.24% | Potency [5] > 46 µM | Potency [6] > 9.22 µM | Potency [7] | Potency [8]

COc1ccc(Br)c2c1C[C@H](C(=O)O)CC2
inactive: Potency [1] > 11.4 µM | activity change, negative = inhibition [2] 12.4% | activity change, negative = inhibition [3] 2.11% | activity, negative = inhibition [4] -1.98% | Potency [5] > 46 µM | Potency [6] > 9.22 µM | Potency [7] | Potency [8]

CN(/N=C\c1ccccc1O)c1ccc2ccccc2n1
inactive: Potency [1] > 11.4 µM | activity change, negative = inhibition [2] -2.44% | activity change, negative = inhibition [3] -9.81% | activity, negative = inhibition [4] 1.98% | Potency [5] > 46 µM | Potency [6] > 9.22 µM | Potency [7] | Potency [8]

OCCSCc1cc(Cl)cc(Cl)c1O
inactive: Potency [1] > 11.4 µM | activity change, negative = inhibition [2] -3.03% | activity change, negative = inhibition [3] 14.2% | activity, negative = inhibition [4] 17.5% | Potency [5] > 46 µM | Potency [6] > 9.22 µM | Potency [7] | Potency [8]

O=C(O)[C@H]1O[C@H]1C(=O)O
inactive: Potency [1] > 11.4 µM | activity change, negative = inhibition [2] 7.85% | activity change, negative = inhibition [3] -1.75% | activity, negative = inhibition [4] 2.71% | Potency [5] > 46 µM | Potency [6] > 9.22 µM | Potency [7] | Potency [8]
